Whole data set: some 33,000 sequences, median “e-score” near -0.05, cut for the highest 2% near 0.38. For the sample, the highest values were picked, then their nearest neighbours and some sequences at random.

From publication PMC10668032, “Altered binding affinity of SIX1-Q177R correlates with enhanced WNT5A and WNT pathway effector expression in Wilms tumor” come the findings set out here.

The assay addresses T1, SIX1-Q177R homeodomain (human, UniProt Q15475 108-198, Q177R).
T1 sequence: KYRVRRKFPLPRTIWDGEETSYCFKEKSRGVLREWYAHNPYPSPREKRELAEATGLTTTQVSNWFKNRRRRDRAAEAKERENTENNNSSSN
Kind of assay: universal protein binding microarray; Universal all-10-mer PBM (8x60K, AMADID 030236), 300 nM GST-tagged protein, Alexa Fluor 488 anti-GST; buffer, salt, pH and temperature not stated (as in Berger); high values mean tight binding. The following applies: protein: ivt; tags: N-terminal GST; dsDNA, one strand shown. The gist of the method: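 GST-tagged homeodomains were made by in vitro transcription/translation and quantified by anti-GST western blot against a recombinant GST standard curve. They were applied in duplicate at 300 nM final concentration to universal 'all 10-mer' protein binding microarrays (8×60K format). Binding was quantified as 8-mer E-scores with the Universal PBM Analysis Suite.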
As for AAGTTACA, the binding signal amounted to 0.171 ± 0.00584 E-score.

GTGTGCAA: the binding signal is 0.252 ± 0.0153 E-score.

For CACCCACG, the binding signal worked out at 0.275 ± 0.0113 E-score.

Take GGGTGCTA: the binding signal worked out at 0.217 ± 0.00882 E-score.

Take AGCACCCT: the binding signal was 0.172 ± 0.0259 E-score.

Consider GCACCCAC, for which the binding signal turned out to be 0.194 ± 0.0207 E-score.

Turning to GTGTCCTA, the binding signal is 0.4 ± 0.0124 E-score.

As to AGCACACG, the binding signal is 0.257 ± 0.015 E-score.

Regarding CCGGGTAC, the binding signal was 0.294 ± 0.0102 E-score.

As for ACACAGTG, the binding signal came to 0.259 ± 0.0202 E-score.

Take GACGCCGA: the binding signal came out at 0.174 ± 0.0331 E-score.

For the sequence GTGTCGAA, the binding signal amounted to 0.448 ± 0.00926 E-score.

As to CACCGCTG, the binding signal amounted to 0.249 ± 0.0245 E-score.

Take TAGTGTGA: the binding signal is 0.258 ± 0.0135 E-score.

As for TGTCAGAA, the binding signal came to 0.183 ± 0.0293 E-score.

For ACCCTAAC, the binding signal stood at 0.154 ± 0.00793 E-score.

In the case of TGTTAACA, the binding signal came to 0.389 ± 0.043 E-score.

Take GACGCCCC: the binding signal was 0.182 ± 0.00373 E-score.

With ATCGACCC, the binding signal came to 0.163 ± 0.0642 E-score.

As to ACACACCA, the binding signal turned out to be 0.415 ± 0.0235 E-score.

Turning to AAGTGTAC, the binding signal came out at 0.391 ± 0.0232 E-score.

Turning to CAAAGGGG, the binding signal was 0.188 ± 0.0422 E-score.

As to ATTACTCC, the binding signal came out at 0.287 ± 0.0213 E-score.

Consider ACCCCTCA, for which the binding signal was determined as 0.289 ± 0.021 E-score.

In the case of GTGTGTAA, the binding signal amounted to 0.337 ± 0.0168 E-score.

Regarding GATTACCC, the binding signal was found to be 0.175 ± 0.0203 E-score.

In the case of ACACGGAG, the binding signal was 0.369 ± 0.00835 E-score.

Regarding CCCCCCGC, the binding signal stood at 0.248 ± 0.0302 E-score.

Take CTACAACA: the binding signal turned out to be 0.161 ± 0.0103 E-score.

Turning to ATACACAG, the binding signal was 0.187 ± 0.0325 E-score.

As for GGTGTAAC, the binding signal turned out to be 0.482 ± 0.00603 E-score.

Take AGATACCA: the binding signal was 0.192 ± 0.0243 E-score.

As to GTCTCATA, the binding signal stood at 0.179 ± 0.0328 E-score.

As for TACACGGA, the binding signal amounted to 0.402 ± 0.00597 E-score.

As to ACCCCATC, the binding signal amounted to 0.245 ± 0.00929 E-score.

With GGTCGTAC, the binding signal is 0.224 ± 0.0297 E-score.

Regarding ATAAACAC, the binding signal was 0.365 ± 0.0198 E-score.

For the sequence ACCAGATA, the binding signal is 0.162 ± 0.0127 E-score.

For TCGGCACA, the binding signal turned out to be 0.217 ± 0.0118 E-score.

For CACTAGGG, the binding signal amounted to 0.201 ± 0.0297 E-score.

On to CGGACACG, for which the binding signal worked out at 0.373 ± 0.0179 E-score.

Turning to ACACTTCT, the binding signal is 0.374 ± 0.0413 E-score.

Take CCCCGCCG: the binding signal turned out to be 0.241 ± 0.0442 E-score.

As to CTGTACAC, the binding signal turned out to be 0.41165 ± 0.000233 E-score.

For CCAACAAC, the binding signal was 0.211 ± 0.0163 E-score.

Take CTGGTGTC: the binding signal came to 0.4826 ± 0.00371 E-score.

Take CAGAGCAC: the binding signal came to 0.19 ± 0.0352 E-score.

Take ACACGGCA: the binding signal worked out at 0.3737 ± 0.00357 E-score.

On to CCACACGG, for which the binding signal is 0.197 ± 0.0212 E-score.

Consider ACCCCCAA, for which the binding signal is 0.312 ± 0.0125 E-score.

With CGTGTACA, the binding signal was found to be 0.427 ± 0.00703 E-score.

On to CACGATGC, for which the binding signal came to 0.182 ± 0.0345 E-score.

AATGACAC: the binding signal was determined as 0.464 ± 0.0115 E-score.

Take GAAGTGTA: the binding signal came to 0.368 ± 0.0537 E-score.

On to AGGCACCA, for which the binding signal was 0.178 ± 0.0251 E-score.

As to GTATCATA, the binding signal is 0.29 ± 0.00996 E-score.

Consider GCACACGC, for which the binding signal worked out at 0.256 ± 0.0166 E-score.

As to CCGTGTAC, the binding signal is 0.4382 ± 0.00199 E-score.

For the sequence CACCCGAG, the binding signal is 0.297 ± 0.0235 E-score.

For the sequence CCCCAAGG, the binding signal came to 0.218 ± 0.0124 E-score.

On to GTGTCGGA, for which the binding signal was found to be 0.454 ± 0.0132 E-score.

Take ACCGGAGT: the binding signal is 0.25 ± 0.0191 E-score.

Regarding ACTCCTGC, the binding signal was 0.158 ± 0.00297 E-score.

On to CACGCTTC, for which the binding signal was determined as 0.24 ± 0.0251 E-score.

Regarding GACGACAC, the binding signal was determined as 0.429 ± 0.0137 E-score.

In the case of CGGTACAC, the binding signal came out at 0.4352 ± 0.00226 E-score.

Take AGGGTTAC: the binding signal worked out at 0.162 ± 0.0418 E-score.

With GGGTCCAA, the binding signal amounted to 0.218 ± 0.025 E-score.

For the sequence CACCCATC, the binding signal came out at 0.277 ± 0.0196 E-score.

GGCGGATA: the binding signal was determined as 0.22 ± 0.0151 E-score.

ACTCCGGG: the binding signal is 0.2895 ± 0.00256 E-score.

As for AAGGGTGT, the binding signal is 0.4645 ± 0.00313 E-score.

With AACACATA, the binding signal stood at 0.17 ± 0.0243 E-score.

Turning to ACGGGTAT, the binding signal was 0.277 ± 0.00631 E-score.

On to GTGTTAAA, for which the binding signal came to 0.403 ± 0.0279 E-score.

Regarding GTGTGCTA, the binding signal came out at 0.321 ± 0.0179 E-score.

In the case of CACTTGCC, the binding signal was 0.227 ± 0.036 E-score.

Turning to CCGGTGCA, the binding signal worked out at 0.203 ± 0.0164 E-score.

Take ACTTGGTG: the binding signal came out at 0.2882 ± 0.00137 E-score.

For CTACCCCC, the binding signal amounted to 0.268 ± 0.0213 E-score.

Turning to GGTACACA, the binding signal is 0.322 ± 0.0315 E-score.

Consider CCCGCCAC, for which the binding signal was found to be 0.195 ± 0.0268 E-score.

On to ACCCAGTA, for which the binding signal amounted to 0.175 ± 0.0267 E-score.

Turning to ACTGACCC, the binding signal was 0.213 ± 0.011 E-score.

Turning to ACTACACA, the binding signal was found to be 0.265 ± 0.0483 E-score.

On to GAGTATAC, for which the binding signal was determined as 0.157 ± 0.0409 E-score.
